From PubChem BioAssay (Tox21)
Activity calls are given as the source filed them. A call without a number means that no potency is given here. Unless noted, calls follow the shape of the dose curve; as a rule, active = well fitted curve in the direction sought with a large enough effect in the repeat runs; inconclusive = weak or mixed curves; inactive = no such curve, though single readings can be large; an effect the other way counts as inactive or inconclusive.

Experiments:
[1] = qHTS assay for small molecule disruptors of the mitochondrial membrane potential (AID 720635); also: potency is read from the fitted curve at half-maximal effect
Procedure, shortened: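 HepG2 cells (2,000/well) attached overnight at 37C, then took compound for 1 hr at 37C, 5% CO2. Mito-MPS dye was added for 30 min; fluorescence was read at 490/535 nm (monomers) and 540/590 nm (aggregates).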

[2] = qHTS assay to test for compound auto fluorescence at 535 nm (green) in HepG2 cells (AID 720675)
[3] = qHTS assay to test for compound auto fluorescence at 590 nm (red) in HEK293 cells (AID 720679)
Procedure, shortened: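 Red autofluorescence, HEK293 cells: 2,000 cells/well; attach 4-5 hr 37C; add 23 nL cpd or DMSO; incubate o/n 37C 5% CO2; read Ex540/Em590; Rose Bengal sodium reference.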

[4] = qHTS assay to test for compound auto fluorescence at 590 nm (red) in HepG2 cell free culture (AID 720684)
Procedure, shortened: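 Readout: intrinsic compound fluorescence at 590 nm emission after 540 nm excitation, scaled to Rose Bengal sodium. Matrix was cell-free MEM with 10% FBS; DMSO vehicle wells served as control.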

[5] = qHTS assay to test for compound auto fluorescence at 535 nm (green) in HepG2 cell free culture (AID 720686)
[6] = molecular target: Glucocorticoid receptor (Homo sapiens) (UniProt P04150); assay: qHTS assay to identify small molecule agonists of the glucocorticoid receptor (GR) signaling pathway (AID 720691; active = well fitted activation curve with a large enough effect in the signal ratio in the repeat runs, not every such curve was filed as active; inconclusive = weak or mixed curves, or effect the other way; inactive = no such curve, though single readings can be large or run the other way; the % refers to the signal ratio)
Chain of Glucocorticoid receptor (Homo sapiens) (P04150 whole entry, looked up): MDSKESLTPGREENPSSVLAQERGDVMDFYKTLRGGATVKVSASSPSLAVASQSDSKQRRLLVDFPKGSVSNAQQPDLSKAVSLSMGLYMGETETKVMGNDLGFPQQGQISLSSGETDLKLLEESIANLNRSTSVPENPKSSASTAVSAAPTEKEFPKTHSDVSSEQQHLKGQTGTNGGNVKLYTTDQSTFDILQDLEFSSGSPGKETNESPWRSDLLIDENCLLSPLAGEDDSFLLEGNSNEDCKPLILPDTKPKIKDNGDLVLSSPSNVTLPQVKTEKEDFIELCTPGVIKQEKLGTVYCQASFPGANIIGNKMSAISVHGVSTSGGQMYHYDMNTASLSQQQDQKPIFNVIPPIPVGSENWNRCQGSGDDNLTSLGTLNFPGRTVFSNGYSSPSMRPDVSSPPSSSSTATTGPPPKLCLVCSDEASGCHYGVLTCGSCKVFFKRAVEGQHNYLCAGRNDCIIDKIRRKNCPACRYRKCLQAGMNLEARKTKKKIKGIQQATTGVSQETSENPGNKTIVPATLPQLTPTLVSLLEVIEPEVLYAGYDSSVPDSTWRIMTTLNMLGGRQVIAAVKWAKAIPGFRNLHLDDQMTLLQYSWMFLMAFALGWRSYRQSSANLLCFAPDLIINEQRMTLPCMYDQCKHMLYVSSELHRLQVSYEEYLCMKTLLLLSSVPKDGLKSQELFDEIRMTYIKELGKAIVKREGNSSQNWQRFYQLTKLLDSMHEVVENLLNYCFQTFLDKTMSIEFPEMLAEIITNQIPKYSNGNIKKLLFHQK
Procedure, shortened: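 Agonist-mode qHTS in HeLa cells stably expressing a glucocorticoid-response-element beta-lactamase reporter. Fluorescence intensity read with FRET substrate (2 h, room temperature) after 18 h compound treatment at 37 C.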

[7] = qHTS assay to identify small molecule antagonists of the glucocorticoid receptor (GR) signaling pathway - cell viability counter screen (AID 720693); also: nearly all actives have a fitted effect of over 55% in size; also: potency is read from the fitted curve at half-maximal effect
[8] = qHTS assay for identifying genotoxic compounds that show differential cytotoxicity against isogenic chicken DT40 cell lines with known DNA damage response pathways - Rev3 mutant cell line (AID 743014); also: nearly all actives have a fitted effect of over 55% in size; also: potency is read from the fitted curve at half-maximal effect
[9] = qHTS assay for identifying genotoxic compounds that show differential cytotoxicity against isogenic chicken DT40 cell lines with known DNA damage response pathways - Rad54/Ku70 mutant cell line (AID 743015); also: nearly all actives have a fitted effect of over 60% in size
[10] = qHTS assay to identify small molecule antagonists of the androgen receptor (AR) signaling pathway using the MDA cell line - cell viability counter screen (AID 743041; also: nearly all actives have a fitted effect of over 45% in size; also: potency is read from the fitted curve at half-maximal effect)
Procedure, shortened: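 qHTS viability read-out; MDA-kb2 AR-luc; R1881-stimulated; 16 h exposure at 37C, 0% CO2; CellTiter-Fluor, 30 min; fluorescence intensity.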

[11] = qHTS assay to identify small molecule antagonists of the thyroid receptor (TR) signaling pathway - cell viability counter screen (AID 743064); also: nearly all actives have a fitted effect of over 50% in size; also: potency is read from the fitted curve at half-maximal effect
Procedure, shortened: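 Fluorescence from CellTiter-Fluor, added after 23.5 h exposure at 37 °C, reported viability of GH3.TRE-Luc cells co-treated with compound and 1 nM T3. Measured in the same wells as the luciferase TR readout.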

[12] = qHTS assay to identify small molecule antagonists of the thyroid receptor (TR) signaling pathway (AID 743065); also: nearly all actives have a fitted effect of over 55% in size; also: potency is read from the fitted curve at half-maximal effect
Procedure, shortened: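 GH3.TRE-Luc rat pituitary cells carrying two TR response elements driving luciferase were plated for 4 h, given compound plus 1 nM T3 (final), and incubated 23.5 h at 37 C. ONE-Glo luminescence measured reporter inhibition; CellTiter-Fluor fluorescence tracked cytotoxicity.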

[13] = molecular target: Estrogen receptor (Homo sapiens) (UniProt P03372); assay: qHTS assay to identify small molecule agonists of the estrogen receptor alpha (ER-alpha) signaling pathway (AID 743075; calls by dose curve;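 also: HEK293 GripTite cells with ER-alpha and UAS-driven beta-lactamase reporter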; also: potency is read from the fitted curve at half-maximal effect)
Chain of Estrogen receptor (Homo sapiens) (P03372 whole entry, looked up): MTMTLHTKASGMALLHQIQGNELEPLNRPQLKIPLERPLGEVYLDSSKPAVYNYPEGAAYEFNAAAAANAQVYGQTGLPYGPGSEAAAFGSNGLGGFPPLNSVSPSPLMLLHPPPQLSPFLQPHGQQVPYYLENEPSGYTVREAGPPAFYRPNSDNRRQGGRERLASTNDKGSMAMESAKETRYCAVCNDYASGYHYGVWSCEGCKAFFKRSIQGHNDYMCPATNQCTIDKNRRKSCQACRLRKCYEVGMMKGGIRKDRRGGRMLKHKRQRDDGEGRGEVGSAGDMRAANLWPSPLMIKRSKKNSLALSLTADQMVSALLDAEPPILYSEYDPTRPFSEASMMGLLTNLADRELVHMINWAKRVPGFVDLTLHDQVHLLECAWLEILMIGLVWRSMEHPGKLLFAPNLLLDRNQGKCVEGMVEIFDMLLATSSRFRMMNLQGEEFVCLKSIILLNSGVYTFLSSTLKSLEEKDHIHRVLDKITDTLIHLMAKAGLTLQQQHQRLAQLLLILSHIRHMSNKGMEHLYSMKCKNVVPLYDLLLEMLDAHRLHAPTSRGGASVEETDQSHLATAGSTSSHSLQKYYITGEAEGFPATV

[14] = molecular target: Estrogen receptor (Homo sapiens) (UniProt P03372); assay: qHTS assay to identify small molecule agonists of the estrogen receptor alpha (ER-alpha) signaling pathway using the BG1 cell line (AID 743079); also: nearly all actives have a fitted effect of over 20% in size; also: potency is read from the fitted curve at half-maximal effect
[15] = qHTS assay to identify small molecule antagonists of the estrogen receptor alpha (ER-alpha) signaling pathway using the BG1 cell line (AID 743080; calls by dose curve;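 also: BG1 cells stimulated with 17beta-estradiol alongside compound; series mostly up to about 70 µM; nearly all actives have a fitted effect of over 25% in size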)
Procedure, shortened: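 Readout is ONE-Glo luminescence, taken 30 min at room temperature after reagent addition, preceded by a CellTiter-Fluor viability read; BG1-Luc-4E2 cells had received compound and 17beta-estradiol for 21.5 h at 37 C.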

[16] = molecular target: Aryl hydrocarbon receptor (Homo sapiens) (UniProt P35869); assay: qHTS assay to identify small molecule that activate the aryl hydrocarbon receptor (AhR) signaling pathway (AID 743085);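 also: HG2L7.5c1 human HepG2 liver cells with stably integrated DRE-driven firefly reporter; series mostly up to about 70 µM; nearly all actives have a fitted effect of over 15% in size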
Chain of Aryl hydrocarbon receptor (Homo sapiens) (P35869 whole entry, looked up): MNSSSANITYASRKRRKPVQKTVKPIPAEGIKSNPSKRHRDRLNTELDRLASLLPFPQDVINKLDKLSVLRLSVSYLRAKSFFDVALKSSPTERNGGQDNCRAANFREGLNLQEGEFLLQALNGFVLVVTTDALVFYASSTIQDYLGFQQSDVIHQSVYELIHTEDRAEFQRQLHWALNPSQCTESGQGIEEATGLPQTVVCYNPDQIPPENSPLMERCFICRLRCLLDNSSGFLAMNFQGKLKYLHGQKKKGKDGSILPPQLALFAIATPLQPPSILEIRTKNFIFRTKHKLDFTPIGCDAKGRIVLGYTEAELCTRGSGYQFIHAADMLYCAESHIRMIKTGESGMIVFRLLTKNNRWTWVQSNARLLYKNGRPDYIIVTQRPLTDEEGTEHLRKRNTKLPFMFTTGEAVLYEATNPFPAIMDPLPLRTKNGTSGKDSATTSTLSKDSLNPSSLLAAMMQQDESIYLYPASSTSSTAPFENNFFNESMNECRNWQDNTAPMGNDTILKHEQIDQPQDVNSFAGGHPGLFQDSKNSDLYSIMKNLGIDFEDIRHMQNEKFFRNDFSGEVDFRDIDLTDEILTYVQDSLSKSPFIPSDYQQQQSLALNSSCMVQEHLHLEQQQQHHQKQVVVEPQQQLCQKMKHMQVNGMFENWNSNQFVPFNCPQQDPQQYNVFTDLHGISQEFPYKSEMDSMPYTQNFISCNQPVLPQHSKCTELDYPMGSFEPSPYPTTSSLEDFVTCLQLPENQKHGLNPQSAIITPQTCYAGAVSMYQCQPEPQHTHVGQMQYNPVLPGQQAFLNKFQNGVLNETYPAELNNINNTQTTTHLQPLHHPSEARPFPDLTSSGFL
Procedure, shortened: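 Cell line HG2L7.5c1 (human hepatoma, 20× DRE-luc). Plated, 5 h 37C, compound/DMSO added, 24 h 37C. CellTiter-Fluor 30 min 37C → fluorescence; then ONE-Glo 30 min RT → luminescence.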

[17] = molecular target: Nuclear receptor subfamily 1 group I member 2 (Homo sapiens) (UniProt O75469); assay: CYP3A4 induction through human pregnane X receptor (PXR) by small molecules, qHTS assay (AID 1346984); also: nearly all actives have a fitted effect of over 40% in size
Procedure, shortened: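 Read-out is luminescence after One-Glo addition, following a 3 hr, 37C incubation with Luciferin-IPA CYP3A4 substrate (3uM final). Before that, compounds were on DPX-2 cells (HepG2 co-transfected with PXR element plus CYP3A4-promoter luciferase) for 24 hr at 37C.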

[18] = molecular target: Nuclear receptor subfamily 1 group I member 2 (Homo sapiens) (UniProt O75469); assay: Human pregnane X receptor (PXR) activation by small molecules, qHTS assay (AID 1346985); also: nearly all actives have a fitted effect of over 40% in size
Procedure, shortened: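 DPX-2 cells (HepG2 co-transfected with a PXR response element and a CYP3A4-promoter luciferase construct) were seeded at 2,000 per well, rested 5 hr at 37C, then exposed to DMSO-dissolved compounds for 24 hr. Activation was read as luciferase luminescence.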

[19] = qHTS assay to test for compound auto fluorescence at 460 nm (blue) in HEK293 cell free culture (AID 720681)
Procedure, shortened: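 Test compounds were pinned into cell-free culture medium (DMEM with 10% FBS) and fluorescence was read directly at Ex/Em 405/460 nm. Signals were expressed as fluorescence equivalents of triamterene, with DMSO vehicle as control.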

[20] = molecular target: Peroxisome proliferator-activated receptor gamma (Homo sapiens) (UniProt P37231); assay: qHTS assay to identify small molecule agonists of the peroxisome proliferator-activated receptor gamma (PPARg) signaling pathway (AID 743094; active = well fitted activation curve with a large enough effect in the signal ratio in the repeat runs, not every such curve was filed as active; inconclusive = weak or mixed curves, or effect the other way; inactive = no such curve, though single readings can be large or run the other way; the % refers to the signal ratio)
Chain of Peroxisome proliferator-activated receptor gamma (Homo sapiens) (P37231 whole entry, looked up): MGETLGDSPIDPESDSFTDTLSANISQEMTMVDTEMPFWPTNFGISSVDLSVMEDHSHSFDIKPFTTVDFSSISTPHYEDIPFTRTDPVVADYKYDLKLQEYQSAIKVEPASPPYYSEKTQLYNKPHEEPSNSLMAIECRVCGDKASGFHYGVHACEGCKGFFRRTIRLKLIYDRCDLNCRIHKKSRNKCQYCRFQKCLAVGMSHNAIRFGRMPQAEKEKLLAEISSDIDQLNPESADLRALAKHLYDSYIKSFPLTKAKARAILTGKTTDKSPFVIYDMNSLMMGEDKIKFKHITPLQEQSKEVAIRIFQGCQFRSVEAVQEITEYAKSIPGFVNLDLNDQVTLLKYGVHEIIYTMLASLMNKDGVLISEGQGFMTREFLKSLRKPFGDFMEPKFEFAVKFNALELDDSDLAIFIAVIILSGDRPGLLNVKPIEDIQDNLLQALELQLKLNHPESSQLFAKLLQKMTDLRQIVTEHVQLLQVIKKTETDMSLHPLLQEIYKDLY
Procedure, shortened: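 Agonist activity was taken from a beta-lactamase reporter (FRET substrate, 1 h at room temperature) in HEK293H cells carrying a PPARg UAS-bla construct. Compounds in DMSO were incubated 17 h at 37C after a 5 h cell pre-incubation.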

Row | Compound | Potency [1] | Potency [2] | outcome [3] | outcome [4] | Potency [5] | Potency [6] | Potency [7] | Potency [8] | Potency [9] | Potency [10] | Potency [11] | Potency [12] | Potency [13] | Potency [14] | Potency [15] | Potency [16] | Potency [17] | Potency [18] | Potency [19] | Potency [20]
1 | CNC(=O)OCC[N+](C)(C)C | inactive | inactive | inactive | inactive | inactive | inactive | inactive | inactive | inactive | inactive | inactive | inactive | inactive | inactive | inactive | inactive | inactive | inactive |  | 
2 | C[C@]12CC[C@H]3[C@@H](CCC4=C(O)C(=O)CC[C@@H]43)[C@@H]1CC[C@@H]2OC(=O)CCC1CCCC1 | inactive |  | inactive |  | inactive | inactive | inactive | inactive | inactive | inactive |  | inactive | 0.952 µM [inconclusive] (active) | 119 nM (active) | inactive | inactive | inactive | inactive | inactive | inactive
3 | c1ccccc1 |  |  | inactive | inactive |  | inactive | inactive | inactive | inactive | inactive | inactive | inactive | inactive | inactive | inactive |  |  |  |  | inactive
4 | C[C@]12C=CC(=O)C=C1CC[C@@H]1[C@@H]2CC[C@]2(C)OC(=O)CC[C@@H]12 | inactive | inactive | inactive |  | inactive |  | inactive | inactive |  | inactive |  | inactive | 21.3 µM [inconclusive] (active) | 5310 nM (active) | inactive | inactive | inactive | inactive | inactive | inactive
5 | S=C(S)N1CCNCC1 | inactive | inactive |  | inactive |  | inactive |  |  | inactive |  | inactive | inactive | inactive | inactive | inactive | inactive | inactive | inactive | inactive | inactive
6 | O=c1[nH]cc(N(CCCl)CCCl)c(=O)[nH]1 |  | inactive | inactive | inactive | inactive | inactive |  |  | inactive | inactive | inactive | inactive | inactive | inactive | inactive | inactive | inactive | inactive | inactive | inactive
7 | COC1=CC=C2[C@H]3Cc4ccc(OC)c5c4[C@@]2(CCN3C)[C@H]1O5 | inactive | inactive | inactive | inactive | inactive | inactive | inactive | inactive | inactive | inactive | inactive |  | inactive | inactive | inactive | inactive | inactive | inactive | inactive | inactive
8 | CC(=O)OC1CN2CCC1CC2 (centres undefined) |  | inactive | inactive |  |  | inactive |  | inactive | inactive | inactive | inactive | inactive | inactive | inactive | inactive | inactive | inactive | inactive | inactive | inactive
9 | Oc1ccc2c3c1O[C@H]1[C@@H](O)CC[C@@]4(O)[C@@H](C2)N(CC2CCC2)CC[C@]314 |  | inactive | inactive | inactive | inactive | inactive | inactive | inactive | inactive |  | inactive | inactive | inactive | inactive |  | inactive |  | inactive | inactive | inactive
10 | C=CCN(C1=NCCN1)c1c(Cl)cccc1Cl | inactive | inactive | inactive | inactive | inactive | inactive | inactive | inactive |  | inactive | inactive | inactive | inactive | 11900 nM (active) | inactive | inactive | inactive | inactive | inactive | inactive
11 | C[N+]1(C)CCCCC1COC(=O)C(O)(c1ccccc1)c1ccccc1 (centres undefined) |  | inactive |  | inactive | inactive | inactive | inactive |  | inactive | inactive |  |  |  |  |  |  | inactive | inactive | inactive | 
12 | NCC[C@H](O)C(=O)N[C@@H]1C[C@H](N)[C@@H](O[C@H]2O[C@H](CN)[C@@H](O)[C@H](O)[C@H]2N)[C@H](O[C@@H]2O[C@H](CO)[C@@H](O)[C@H]2O)[C@H]1O |  | inactive | inactive | inactive |  |  |  | inactive | inactive | inactive | inactive |  | inactive | inactive | inactive | inactive | inactive | inactive | inactive | inactive
13 | C#CC(C)(O)CC (centres undefined) |  | inactive | inactive | inactive | inactive | inactive | inactive | inactive | inactive | inactive |  | inactive | inactive | inactive | inactive |  | inactive | inactive | inactive | inactive
14 | C[C@H]1CC[C@]2(NC1)O[C@H]1C[C@H]3[C@@H]4CC[C@H]5C[C@@H](O[C@@H]6O[C@H](CO)[C@H](O[C@@H]7O[C@H](CO)[C@@H](O)[C@H](O[C@@H]8OC[C@@H](O)[C@H](O)[C@H]8O)[C@H]7O[C@@H]7O[C@H](CO)[C@@H](O)[C@H](O)[C@H]7O)[C@H](O)[C@H]6O)CC[C@]5(C)[C@H]4CC[C@]3(C)[C@H]1[C@@H]2C | 1.97 µM (active) | inactive | inactive | inactive | inactive |  | 2.39 µM (active) | 2.37 µM (active) |  | 6.68 µM (active) | 2.37 µM (active) | 2.37 µM (active) | 9.52 µM [inconclusive] (active) |  |  | inactive | inactive | inactive | inactive | 
15 | CC(C)CCC(=O)O[C@H]1CC[C@H]2[C@@H]3CCC4=CC(=O)CC[C@]4(C)[C@H]3CC[C@]12C |  | inactive | inactive | inactive | inactive | inactive |  | inactive | inactive | inactive | 33.5 µM (active) |  | 4.77 µM [inconclusive] (active) | 66.8 nM (active) | inactive | inactive | inactive | inactive |  | inactive
